Results filed as inconclusive are left out. Calls of active or inactive are those of the source.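 How the source made its calls, unless noted: active means inhibition over a set limit, the all-compound mean plus 3 SD, in both replicate runs; inconclusive means over that limit in just one replicate run; inactive means at or under that limit in both runs.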
Experiments:
[1] = reducers of endogenous Her2 protein level, primary screen, SKBR3 breast tumor cells, AlphaScreen, ATP viability (AID 461;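 active means Her2 level under about 52% in both replicate screens, with viability over 70% of control, limit read from the data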;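 on Her2 level: lower value means less Her2 protein in the cells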;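 on viability: percent of carrier control wells set as 100% viability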); details: 18-24 h, measured here: SKBR3 viability, ATP luminescence, at 10 µM
[2] = molecular target: Receptor tyrosine-protein kinase erbB-2 (Homo sapiens) (UniProt P04626); test: as above; details: 18-24 h, at 10 µM, stronger effect = lower value
Sequence of Receptor tyrosine-protein kinase erbB-2 (Homo sapiens) (P04626 whole entry, looked up): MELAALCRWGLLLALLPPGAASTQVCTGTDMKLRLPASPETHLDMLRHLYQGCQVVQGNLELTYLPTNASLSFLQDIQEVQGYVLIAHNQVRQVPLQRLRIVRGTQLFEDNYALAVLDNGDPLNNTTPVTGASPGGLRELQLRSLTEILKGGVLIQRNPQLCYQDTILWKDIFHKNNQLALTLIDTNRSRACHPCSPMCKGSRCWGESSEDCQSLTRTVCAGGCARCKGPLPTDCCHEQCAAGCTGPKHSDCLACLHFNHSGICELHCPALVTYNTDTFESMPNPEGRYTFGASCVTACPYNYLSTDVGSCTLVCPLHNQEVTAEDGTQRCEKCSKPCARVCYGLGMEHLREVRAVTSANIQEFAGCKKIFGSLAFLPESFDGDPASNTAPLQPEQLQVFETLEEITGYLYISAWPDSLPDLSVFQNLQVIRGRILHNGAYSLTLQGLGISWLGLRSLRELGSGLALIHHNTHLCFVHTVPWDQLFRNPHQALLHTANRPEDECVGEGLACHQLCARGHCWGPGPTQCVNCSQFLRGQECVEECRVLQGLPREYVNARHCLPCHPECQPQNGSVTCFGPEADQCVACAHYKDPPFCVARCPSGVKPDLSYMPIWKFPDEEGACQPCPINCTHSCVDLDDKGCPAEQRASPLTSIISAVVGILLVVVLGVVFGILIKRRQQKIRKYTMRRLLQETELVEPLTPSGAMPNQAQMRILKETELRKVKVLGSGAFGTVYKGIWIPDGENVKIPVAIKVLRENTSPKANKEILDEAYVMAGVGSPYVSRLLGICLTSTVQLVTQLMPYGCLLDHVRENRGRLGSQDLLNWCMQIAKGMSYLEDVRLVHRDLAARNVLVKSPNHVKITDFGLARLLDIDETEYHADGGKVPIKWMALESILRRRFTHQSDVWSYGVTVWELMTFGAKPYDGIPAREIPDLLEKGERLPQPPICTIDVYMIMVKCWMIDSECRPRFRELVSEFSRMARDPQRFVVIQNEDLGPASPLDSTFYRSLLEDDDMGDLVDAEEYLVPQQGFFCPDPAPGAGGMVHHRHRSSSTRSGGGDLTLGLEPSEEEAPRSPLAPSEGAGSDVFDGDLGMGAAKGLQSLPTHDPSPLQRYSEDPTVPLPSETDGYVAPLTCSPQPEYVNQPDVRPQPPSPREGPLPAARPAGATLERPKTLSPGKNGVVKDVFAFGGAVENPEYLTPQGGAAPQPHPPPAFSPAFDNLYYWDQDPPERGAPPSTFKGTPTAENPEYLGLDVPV

[3] = SK-BR-3 cell growth inhibitors, pilot screen, 24 h, human (AID 572;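 active means viability at or below 10% of carrier control in both of two separate runs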;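 further: compound exposure lasted between 18 and 24 h rather than exactly 24 h; 100% = carrier-treated control wells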); details: SK-BR-3 viability, CellTiter-Glo luminescence, at 10 µM, stronger effect = lower value
[4] = HUVEC growth inhibition – cell-based, human, primary screen (AID 575;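 active means viability at or below 30% in both replicate assays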;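 further: 100% = median of untreated cell wells with 0.1% DMSO on each plate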); details: HUVEC proliferation, CellTiter-Glo luminescence, 72 h; at 10 µM; stronger effect = lower value
[5] = growth inhibitors of H69AR lung tumor, primary screen, human, duplicate replicates (AID 580;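 active means viability at or under a set limit in both replicates, limit being median viability minus 3 SD, cut at about 48% in these data, passing the limit was not always enough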;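 further: 100% = mean luminescence of untreated wells and 0% = no signal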); details: H69AR lung tumor cells viability, ATP luminescence, 72 h; at 10 µM; stronger effect = lower value
[6] = reversal of MRP1-mediated doxorubicin resistance, pilot screen, H69AR cells, doxorubicin co-treatment (AID 601;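 active means viability loss from added drug above about 55%, and viability with drug at most 40%, in both replicates, limit read from the data, passing the limit was not always enough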); details: CellTiter-Glo, 72 h, at 10 µM; for differential viability (reversal): stronger effect = higher value
[7] = 384-well plate pilot, post-Golgi transport modulator project, inhibition of yeast transport mutant growth (AID 636; in the data active means inhibition above about 31%); details: absorbance 615 nm, about 18 h, stronger effect = higher value
[8] = growth suppression of yeast trafficking mutant, preliminary HTS, modulators of trafficking downstream of Golgi apparatus project, 1536-format plate, OD 615 nm (AID 637; in the data active means inhibition above about 30%); details: yeast transport mutant growth, absorbance 615 nm, 18 h; stronger effect = higher value
[9] = OD615 S. cerevisiae growth inhibition, permissive medium, pilot counter-assay, permissive growth control for S. cerevisiae lifespan shortening project (AID 705;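 active means growth inhibition above 25% in both replicates, a cutoff set 3 SD above the mean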); details: OD615, 24 h, at 10 µM, stronger effect = higher value
[10] = Restrictive medium S. cerevisiae growth inhibition, OD615, pilot screen of yeast lifespan reduction project, restrictive growth control (AID 706;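 active means growth inhibition above a set limit, 3 SD over mean compound inhibition, in both replicates, cut at about 43% in these data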;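 further: modified DeaD lifespan yeast strain shifted to restrictive glucose medium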); details: OD615, 48 h, at 10 µM, stronger effect = higher value
[11] = viability gain of MRP-1-high H69AR cells under doxorubicin, pilot screen, MRP-1 activator project, CellTiter-Glo, duplicate (AID 807;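 active means viability increase at or above a cutoff of the median across tested compounds plus 3 SD, cut at about 8.5% in these data, passing the limit was not always enough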;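 further: compound pretreatment 18-22 h then 72 h combined with doxorubicin; 0% = doxorubicin alone and 100% = vehicle without doxorubicin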); details: H69AR viability with doxorubicin, CellTiter-Glo luminescence; at 10 µM; stronger effect = higher value
[12] = growth suppression of beta-catenin knockout HCT116, pilot screen, human colon tumor cells (AID 823;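 active means cell viability at or below a set limit in both duplicate runs, the limit being the all-compound median minus 4 SD, cut at about 23% in these data, passing the limit was not always enough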;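 further: 0% = wells killed by 20 µM Hyamine and 100% = untreated DMSO cell wells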); details: CellTiter-Glo, 60 h, at 10 µM, stronger effect = lower value
[13] = growth suppression of PTEN-deleted HCT116, pilot screen, cell-based, HCT116 clonal line, CellTiter-Glo (AID 824;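 active means viability at or below 27.92% in each of two runs, the all-compound median minus 4 SD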;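 further: 0% = 20 µM Hyamine control and 100% = vehicle cell control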); details: 60 h, at 10 µM, stronger effect = lower value
[14] = inhibitors of the yeast RAM network, pilot screen, dse1pr::URA3 reporter, 5-FOA selection (AID 869);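 further: 0% = DMSO wells with no growth and 100% = 10 µM 1-NA-PP1 with full growth; RAM network block rescues cells from 5-FOA so hits raise OD615 growth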; details: S. cerevisiae dse1pr::URA3 5-FOA growth, OD615, 2 d; at 10 µM; stronger effect = higher value; strain carries analog-sensitive mutant Cbk1 kinase
[15] = RAM signaling pathway blockade in yeast – S. cerevisiae, Pdr1DBD-CYC8 efflux-inhibited sensitized strain, primary screen (AID 1298;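 active means RAM network inhibition above 8.4% in each of two replicates, 3 SD over the compound average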;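 further: 0% = DMSO untreated cells without growth and 100% = 10 µM 1-NA-PP1 full growth; higher means more yeast growth rescued from 5-FOA killing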); details: S. cerevisiae cbk1-as DSE1-URA3 strain, 5-FOA growth OD615, 2 d; at 50 µM; stronger effect = higher value
[16] = H69AR cells + 2 uM doxorubicin, measured here: viability with 2 uM doxorubicin, stronger effect = lower value
[17] = H69AR cells, compound alone cytotoxicity

CCc1cccc(NC(=O)CCc2nc(-c3cccs3)no2)c1
inactive: Her2 level [2] 107% | viability [3] 108% | viability [4] 95.4% | viability [5] 101% | differential viability (reversal) ([6]; H69AR cells + 2 uM doxorubicin) 15.6% | inhibition [7] -3.47% | inhibition [8] -0.98% | growth inhibition [9] -1.88% | growth inhibition [10] -1.74% | viability increase [11] -1.34% | viability [12] 95.6% | viability [13] 97.6% | inhibition [14] 0.515% | RAM network inhibition [15] -1.4%
101%: viability [6, 17]
108%: viability [1]
85.1%: viability [6, 16]

CCCNC(=O)C1CC(=O)N(c2ccc(OCC(=O)Nc3cc(C)cc(C)c3)cc2)C1 (stereo not given)
112%: viability [1]
95.6%: viability [6, 17]
91.2%: viability [6, 16]
inactive: Her2 level [2] 122% | viability [3] 112% | viability [4] 80.5% | viability [5] 95.6% | differential viability (reversal) ([6]; H69AR cells + 2 uM doxorubicin) 4.41% | inhibition [7] -0.53% | inhibition [8] -4.33% | growth inhibition [9] -14.5% | growth inhibition [10] -25.6% | viability increase [11] -4.47% | viability [12] 92% | viability [13] 90.4% | inhibition [14] 2.06% | RAM network inhibition [15] 4.16%

Cc1cccc(C(=O)N2CCN(C(=O)c3cccc(C)c3)C(C)C2)c1 (stereo not given)
110%: viability [1]
87.7%: viability [6, 16]
inactive: Her2 level [2] 116% | viability [3] 110% | viability [4] 107% | viability [5] 90.3% | differential viability (reversal) ([6]; H69AR cells + 2 uM doxorubicin) 2.61% | inhibition [7] -1.76% | inhibition [8] 24.8% | growth inhibition [9] -19.2% | growth inhibition [10] -9.12% | viability increase [11] 0.74% | viability [12] 95.9% | viability [13] 96.2% | inhibition [14] 0.75% | RAM network inhibition [15] 0.55%
90.3%: viability [6, 17]

O=C(Cn1cc2c(n1)CCCCC2)N1CCc2ccccc2C1
89.8%: viability [6, 16]
116%: viability [1]
inactive: Her2 level [2] 114% | viability [3] 116% | viability [4] 95% | viability [5] 92.9% | differential viability (reversal) ([6]; H69AR cells + 2 uM doxorubicin) 3.17% | inhibition [7] -2.18% | inhibition [8] -3% | growth inhibition [9] 7.48% | growth inhibition [10] 10.6% | viability increase [11] 1.54% | viability [12] 86.2% | viability [13] 84.7% | inhibition [14] 1.98% | RAM network inhibition [15] 6.93%
92.9%: viability [6, 17]

CCOC(=O)C1CCN(c2c(NC3CCCc4ccccc43)c(=O)c2=O)CC1 (stereo not given)
87.2%: viability [6, 16]
82%: viability [1]
87.7%: viability [6, 17]
inactive: Her2 level [2] 106% | viability [3] 82% | viability [4] 106% | viability [5] 87.7% | differential viability (reversal) ([6]; H69AR cells + 2 uM doxorubicin) 0.54% | inhibition [7] 1.41% | inhibition [8] 0.67% | growth inhibition [9] 6.77% | growth inhibition [10] -3.4% | viability increase [11] -1.77% | viability [12] 102% | viability [13] 96.8% | inhibition [14] -0.155% | RAM network inhibition [15] 0%

Reference: PubChem BioAssay
